Results: PubChem BioAssay (NCI)
About 79,000 compounds went through this panel and 15% of them were active in at least one assay; those are over-represented in the sample as a whole. Calls of active or inactive are those of the source. No stated cut-off is given here; in the data, active means growth inhibition above about 70%; inactive means the rest.

Assays:
[1] = NCI Yeast Anticancer Drug Screen. Data for the rad52 strain (AID 147);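 further: 0% = growth of vehicle-treated control cultures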; settings: S. cerevisiae rad52 mutant growth inhibition, stronger effect = higher value
Summary of the method: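 Inhibition of yeast growth, referenced to vehicle controls, was the measured output for a strain with defective DNA damage repair.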

[2] = NCI Yeast Anticancer Drug Screen. Data for the wt1 strain (AID 149);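 further: 0% = growth of vehicle-treated wt1 cultures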; settings: S. cerevisiae wt1 strain (SPY 50644) growth inhibition, stronger effect = higher value
Summary of the method: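 Using yeast strain wt1, compound-induced growth inhibition was determined against vehicle-treated cultures.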

[3] = NCI Yeast Anticancer Drug Screen. Data for the rad50EPP+ strain (AID 151);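 further: 0% = growth of vehicle-treated control cultures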; settings: S. cerevisiae rad50 mutant strain, stronger effect = higher value
Summary of the method: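 Genetically defined yeast (rad50EPP+, DNA damage repair alteration) is grown with compound, and inhibition of growth is expressed relative to vehicle-treated controls.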

[4] = NCI Yeast Anticancer Drug Screen. Data for the mgt1 strain (AID 153); settings: S. cerevisiae mgt1 mutant growth inhibition, stronger effect = higher value
Summary of the method: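 In the mgt1 strain, test compounds were added and growth inhibition was determined relative to vehicle-treated controls.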

[5] = NCI Yeast Anticancer Drug Screen. Data for the rad50 strain (AID 155);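 further: 0% = growth of vehicle-only cultures of the same strain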; settings: S. cerevisiae rad50 strain growth inhibition, stronger effect = higher value
Summary of the method: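 Relative growth inhibition (compound vs vehicle) was measured in yeast with a defined repair-gene alteration.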

[6] = NCI Yeast Anticancer Drug Screen. Data for the mec2-1 strain (AID 157); settings: S. cerevisiae mec2-1 strain, stronger effect = higher value
Summary of the method: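 Each compound was tested on mec2-1 yeast, a strain altered in DNA damage repair or cell cycle control. Growth inhibition is reported relative to vehicle.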

[7] = NCI Yeast Anticancer Drug Screen. Data for the sgs1 mgt1 strain (AID 161);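 further: 0% = growth of cultures given vehicle only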; settings: S. cerevisiae sgs1 mgt1 strain, stronger effect = higher value
Summary of the method: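 Genetically altered yeast, compound exposure, growth inhibition relative to vehicle.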

[8] = NCI Yeast Anticancer Drug Screen. Data for the CLN2oe strain (AID 163);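 further: 0% = growth of vehicle-only control cultures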; settings: S. cerevisiae CLN2oe strain, stronger effect = higher value
Summary of the method: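 First, the altered yeast strain was treated with each compound; second, its growth was measured; finally, inhibition was derived by comparison with vehicle controls.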

[9] = NCI Yeast Anticancer Drug Screen. Data for the cln2 rad14 strain (AID 165);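 further: 0% = growth equal to vehicle treated cultures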; settings: S. cerevisiae cln2 rad14 strain, stronger effect = higher value
Summary of the method: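 Test compounds were added to cln2 rad14 yeast cultures; inhibition of growth was then determined by comparison with vehicle treatment.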

[10] = NCI Yeast Anticancer Drug Screen. Data for the bub3 strain (AID 167); settings: S. cerevisiae bub3 mutant strain, stronger effect = higher value
Summary of the method: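 Screening used yeast with an engineered genetic alteration affecting cell cycle control. Compound-exposed cultures were compared with vehicle cultures, and reduced growth was taken as inhibition.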

[11] = NCI Yeast Anticancer Drug Screen. Data for the wt2 strain (AID 169);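 further: 0% = growth of vehicle-treated yeast cultures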; settings: S. cerevisiae wt2 strain growth inhibition, stronger effect = higher value
Summary of the method: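 The panel's yeast strains carry defined changes in DNA repair or cell cycle genes. Each strain is grown with compound, and growth loss is scored relative to vehicle.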

[12] = NCI Yeast Anticancer Drug Screen. Data for the mlh1 strain (AID 171);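 further: 0% = growth of vehicle-treated control cultures of the same strain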; settings: S. cerevisiae mlh1 strain growth inhibition, stronger effect = higher value
Summary of the method: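 Inhibition values reflect reduced yeast growth in the presence of compound, referenced to vehicle controls, using a strain chosen for its alteration in DNA repair or cell cycle control.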

[13] = NCI Yeast Anticancer Drug Screen. Data for the sgs1 strain (AID 173);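 further: 0% = growth of vehicle-only control cultures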; settings: S. cerevisiae sgs1 mutant, stronger effect = higher value
Summary of the method: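 Vehicle-treated cultures served as reference for growth inhibition of a yeast strain altered in DNA damage repair or cell cycle control after compound exposure.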

[14] = NCI Yeast Anticancer Drug Screen. Data for the mlh1 rad18 strain (AID 175); settings: S. cerevisiae mlh1 rad18 strain growth inhibition, stronger effect = higher value
Summary of the method: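 Inhibition values reflect reduced growth of mutant yeast versus vehicle-treated controls following compound exposure; the mutations affect DNA damage repair.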

[15] = NCI Yeast Anticancer Drug Screen. Data for the rad18 strain (AID 177); settings: S. cerevisiae rad18 mutant growth inhibition, stronger effect = higher value
Summary of the method: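 Steps: expose repair-mutant yeast to compound; measure growth; express as inhibition relative to vehicle control.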

[16] = NCI Yeast Anticancer Drug Screen. Data for the rad14 strain (AID 159);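 further: 0% = growth of vehicle-treated control cultures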; settings: S. cerevisiae rad14 strain growth inhibition, stronger effect = higher value
Summary of the method: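 Screen for anticancer potential: a yeast strain altered in DNA damage repair is grown with compound, and reduced growth is quantified against vehicle controls.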

[17] = at 5.0 µM (retest, dose inferred, filed as 0.5)
[18] = at 50.0 µM (retest, dose inferred, filed as 5.0)

Measured: growth inhibition

Cc1ccc(NC(=O)/C(Cl)=C(\Cl)C(=O)O)cc1C
inactive: [1]; at 1.2 µM 2% | [1]; at 3.7 µM 7% | [1]; at 11.0 µM 42% | [2]; at 1.2 µM -2% | [2]; at 3.7 µM -3% | [2]; at 11.0 µM 2% | [3]; at 1.2 µM 6% | [3]; at 3.7 µM 16% | [4]; at 1.2 µM 4% | [4]; at 3.7 µM 7% | [4]; at 11.0 µM 22% | [5]; at 1.2 µM 2% | [5]; at 3.7 µM 7% | [5]; [17] 13% | [5]; at 11.0 µM 38% | [6]; at 1.2 µM 6% | [6]; at 3.7 µM 10% | [6]; [17] 15% | [6]; at 11.0 µM 24% | [7]; [17] 21% | [8]; at 1.2 µM 3% | [8]; at 3.7 µM 4% | [8]; at 11.0 µM 13% | [9]; [17] 8% | [10]; at 1.2 µM 7% | [10]; at 3.7 µM 5% | [10]; [17] 21% | [10]; at 11.0 µM 20% | [11]; at 1.2 µM 0% | [11]; at 3.7 µM 2% | [11]; at 11.0 µM 11% | [12]; at 1.2 µM 1% | [12]; at 3.7 µM 4% | [12]; at 11.0 µM 12% | [13]; at 1.2 µM 1% | [13]; at 3.7 µM 6% | [13]; at 11.0 µM 29% | [14]; [17] 16% | [15]; at 1.2 µM 0% | [15]; at 3.7 µM 3% | [15]; at 11.0 µM 24%
active: [1]; at 33.0 µM 99% | [1]; at 100.0 µM 99% | [2]; at 33.0 µM 88% | [2]; at 100.0 µM 98% | [3]; at 11.0 µM 77% | [3]; at 33.0 µM 99% | [3]; at 100.0 µM 99% | [4]; at 33.0 µM 99% | [4]; at 100.0 µM 99% | [5]; at 33.0 µM 99% | [5]; [18] 99% | [5]; at 50.0 µM 99.2% | [5]; at 100.0 µM 98% | [6]; at 33.0 µM 99% | [6]; [18] 100% | [6]; at 50.0 µM 99.5% | [6]; at 100.0 µM 99% | [7]; [18] 100% | [7]; at 50.0 µM 99.5% | [8]; at 33.0 µM 96% | [8]; at 100.0 µM 99% | [9]; [18] 99% | [9]; at 50.0 µM 72% | [10]; at 33.0 µM 99% | [10]; [18] 99% | [10]; at 50.0 µM 99.5% | [10]; at 100.0 µM 99% | [11]; at 33.0 µM 97% | [11]; at 100.0 µM 99% | [12]; at 33.0 µM 96% | [12]; at 100.0 µM 99% | [13]; at 33.0 µM 99% | [13]; at 100.0 µM 99% | [14]; [18] 99% | [14]; at 50.0 µM 99.3% | [15]; at 33.0 µM 99% | [15]; at 100.0 µM 99%

CN1c2ccc(Cl)cc2C(=O)NC1c1ccc([N+](=O)[O-])s1 (stereo unspecified)
inactive: [1]; at 1.2 µM 27% | [1]; at 3.7 µM 30% | [1]; at 11.0 µM 65% | [2]; at 1.2 µM 5% | [2]; at 3.7 µM 1% | [2]; at 11.0 µM 17% | [4]; at 1.2 µM -5% | [4]; at 3.7 µM 8% | [4]; at 11.0 µM 23% | [5]; at 1.2 µM 20% | [5]; at 3.7 µM 39% | [5]; [17] 9% | [6]; at 1.2 µM -7% | [6]; at 3.7 µM -52% | [6]; [17] 19% | [6]; at 11.0 µM 14% | [16]; at 1.2 µM -8% | [16]; at 3.7 µM -3% | [7]; [17] -10% | [8]; at 1.2 µM 4% | [8]; at 3.7 µM -2% | [8]; at 11.0 µM -3% | [9]; [17] 37% | [10]; at 1.2 µM 0% | [10]; at 3.7 µM 2% | [10]; [17] -1% | [10]; at 11.0 µM 11% | [11]; at 1.2 µM 7% | [11]; at 3.7 µM 4% | [11]; at 11.0 µM 42% | [12]; at 1.2 µM 13% | [12]; at 3.7 µM 14% | [12]; at 11.0 µM 51% | [13]; at 1.2 µM -4% | [13]; at 3.7 µM 13% | [13]; at 11.0 µM 58% | [14]; [17] 2% | [15]; at 1.2 µM 3% | [15]; at 3.7 µM 25%
active: [1]; at 33.0 µM 97% | [1]; at 100.0 µM 97% | [2]; at 33.0 µM 92% | [2]; at 100.0 µM 96% | [4]; at 33.0 µM 97% | [4]; at 100.0 µM 96% | [5]; at 11.0 µM 72% | [5]; at 33.0 µM 97% | [5]; [18] 95% | [5]; at 50.0 µM 91.3% | [5]; at 100.0 µM 96% | [6]; at 33.0 µM 93% | [6]; [18] 95% | [6]; at 50.0 µM 93.2% | [6]; at 100.0 µM 96% | [16]; at 11.0 µM 71% | [16]; at 33.0 µM 96% | [16]; at 100.0 µM 97% | [7]; [18] 94% | [7]; at 50.0 µM 93.8% | [8]; at 33.0 µM 92% | [8]; at 100.0 µM 97% | [9]; [18] 96% | [9]; at 50.0 µM 91% | [10]; at 33.0 µM 93% | [10]; [18] 97% | [10]; at 50.0 µM 92.4% | [10]; at 100.0 µM 97% | [11]; at 33.0 µM 97% | [11]; at 100.0 µM 97% | [12]; at 33.0 µM 96% | [12]; at 100.0 µM 97% | [13]; at 33.0 µM 95% | [13]; at 100.0 µM 96% | [14]; [18] 98% | [14]; at 50.0 µM 92.8% | [15]; at 11.0 µM 81% | [15]; at 33.0 µM 96% | [15]; at 100.0 µM 97%
